Screens deposited in PubChem BioAssay by National Center for Advancing Translational Sciences (NCATS).
D3 ag: activates the human D3 dopamine receptor | 0.58% of 410,000 active | D3R DiscoveRx beta-arrestin cells, luminescence, 90 min | P35462 | max activation, %; in the data active = max activation above about 30%; also: 0% is about no effect
Target sequence (P35462 whole entry, looked up): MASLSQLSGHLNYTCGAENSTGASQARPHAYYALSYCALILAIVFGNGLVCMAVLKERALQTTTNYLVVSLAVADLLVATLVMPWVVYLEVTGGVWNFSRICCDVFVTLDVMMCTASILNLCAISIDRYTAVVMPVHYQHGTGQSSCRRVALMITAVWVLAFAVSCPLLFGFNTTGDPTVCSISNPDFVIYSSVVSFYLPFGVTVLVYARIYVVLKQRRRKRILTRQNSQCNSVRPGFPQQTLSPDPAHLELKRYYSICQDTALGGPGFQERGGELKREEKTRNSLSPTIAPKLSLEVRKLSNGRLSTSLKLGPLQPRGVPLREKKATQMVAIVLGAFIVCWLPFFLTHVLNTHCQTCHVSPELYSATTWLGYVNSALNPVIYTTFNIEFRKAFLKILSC
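Agonist mode: compounds and dopamine controls were applied to plated cells for 90 min at 37 degrees C after an overnight attachment at 1500 cells/well. Luminescent read-out followed 30 - 60 minutes at room temperature with DiscoveRx detection reagent.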
IL-1B inflam inh: inhibitors of inflammasome signaling (IL-1 beta secretion) | THP-1 LPS/ATP IL-1B secretion, AlphaLISA, 16 h; active compounds read low | activity change, % at 57.5 µM | 4.7% of 360,000 active | AID 743279; in the data active = activity change below about -50%; inconclusive = mostly about -30% to -49%; also: % is scaled to controls: 0 for no effect and ±100 for the full control effect
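THP-1 cells pretreated 1 hr with compounds (up to 57.5 uM final), then stimulated with LPS (250 ng/mL final) plus ATP (1.25 mM final); secreted IL-1B measured by AlphaLISA after 16 hr, decreased signal indicating inhibition.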
a7 integrin act: integrin-mediated muscular dystrophy alleviation activation. 0.064% of 350,000 active. Potency, µM (highest dose often 38.3 µM), for the others: at the highest dose activation, usual class: activators. alpha7betagal myoblasts, beta-gal FDG fluorescence, 48 h;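 also: potency is read from the fitted curve at half-maximal effect; 100% = response of the positive control SU9516; nearly all actives have a fitted effect of over 60% in size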
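Alpha7betagal+/- myoblasts (passage 13) were plated 16-24 hr, then exposed to compounds (1:260 dilution of DMSO stock) for 48 hours at 37C. After MPER lysis, β-galactosidase reporter activity was read as FDG fluorescence (ex 480/em 540) after 30 minutes.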
ATXN2 expr inh: ATXN2 expression inhibition; HEK-293 ATXN2-luciferase reporter, luminescence, 24 h; Potency, µM (series often up to 57 µM), without a hit: top-dose activity change, negative = inhibition, usual class: inhibitors; 0.72% of 360,000 active; also: potency is read from the fitted curve at half-maximal effect; % is scaled to controls: 0 for no effect and ±100 for the full control effect; nearly all actives have a fitted effect of over 55% in size
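qHTS (up to 57 uM final) was run with 24 h compound exposure of reporter cells at 37 °C. Each well was multiplexed: SteadyGlo luminescence measured ATXN2-luciferase expression after a fluorogenic Gly-Phe-AFC viability readout (25 uM final).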
ATXN viability: viability counter-screen for ATXN expression inhibitors; 0.49% of 400,000 active; Potency, µM (doses to about 56.7 µM), most hits filed as cytotoxic; AID 651635; S2 cells (HEK-293 line with an ATXN2-luciferase reporter) viability, CellTiter-Fluor protease fluorescence, 24 h; also: potency is read from the fitted curve at half-maximal effect; nearly all actives have a fitted effect of over 40% in size
DRD3 antagonist: blocks the human D3 dopamine receptor. P35462. D3R cells, DiscoveRx beta-arrestin luminescence, antagonist mode; active compounds read low. max response, negative = inhibition, %. 2.5% of 360,000 active. AID 652054; in the data active = max response below about -50%; inconclusive = no clear call, values can overlap the other calls; also: % is scaled to controls: 0 for no effect and ±100 for the full control effect
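Cells plated overnight at 1500 cells/well, then exposed to library compounds with dopamine controls for 90 minutes at 37 degrees C. DiscoveRx reagent added for 30–60 minutes at room temperature; luminescence read, quantitative HTS format.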
An asterisk follows results filed as active; i = inactive; ? = inconclusive; . = no result given; [ ] = remark or other dose. Shown are actives, neighbours in structure and some others; about 7% of the full set was active somewhere. Unless noted, calls follow the shape of the dose curve; as a rule, active = well fitted curve in the direction sought with a large enough effect; inconclusive = small, poorly fitted or top-dose-only effect, or another doubt; inactive = no such curve, though single readings can be large; an effect the other way counts as inactive or inconclusive.

SMILES | D3 ag | IL-1B inflam inh | a7 integrin act | ATXN2 expr inh | ATXN viability | DRD3 antagonist
CCOP(=O)(OCC)c1nc(-c2ccc(C)cc2)oc1NCc1ccccc1 | 9 | ? | 0% | 7% | i | 3
Cn1nc(-c2ccccc2F)c2cc(C(=O)NCCc3ccc(Cl)cc3)sc21 | 17 | . | . | ? | ? | .
O=C(NNc1cccc(Cl)n1)Nc1ccccc1Cl | -5 | 0 | 7% | 1% | i | -11
Cc1c(CCC(=O)NCCCn2ccnc2)c(=O)oc2cc3occ(C(C)(C)C)c3cc12 | 6 | ? | -11% | -20% | i | 10
CCc1nc2ccc(C(=O)Nc3ccc(OC)c(OC)c3)cn2c1N(CC)Cc1cccc(Br)c1 | -2 | -57* | . | ? | ? | ?
COc1cccc(-c2cc(NC=O)c3ncc(-c4ccc(C(C)=O)cc4)n3c2)c1 | -2 | 0 | . | ? | i | 7
Oc1c(Br)cc(Br)cc1/C=N/n1c(-c2ccccc2)n[nH]c1=S | -4 | -3 | -14% | . | i | -51*
Cc1ccc(NC(=O)CSc2nnc(-c3ccncc3)n2N)cc1C | 1 | 13 | 6% | 2% | i | -70*
COc1ccc(/C=N/Nc2cc(C)nc3c(C)cccc23)cc1 | -10 | ? | -66% | ? | ? | -8
Cn1nc(C(C)(C)C)cc1C(=O)N1CCCCC1c1cc(C(=O)Nc2ccc(F)c(Cl)c2)no1 (centres undefined) | 0 | -64* | . | 0% | i | -7
CCOC(=O)C1CCCN(C(=O)c2cc3nc(-c4ccc5c(c4)OCO5)cc(C(F)(F)F)n3n2)C1 (centres undefined) | 120* | 8 | -37% | ? | i | 47
Cc1ccccc1CN1CCN(CC2CC2)CC1CCO (centres undefined) | -6 | 9 | 22% | . | i | -82*
CCCOc1ccc(C(=O)C(CN2CCCC2)c2ccccc2)cc1 (centres undefined) | -30 | -103* | -42% | ? | ? | -11
COc1ccccc1C(=O)NCC(=O)N/N=C/c1ccc2c(c1)OCO2 | 4 | -3 | 0% | -8% | i | 16
COC1=CC(=O)c2nc(Cl)ccc2C1=O | -12 | -111* | . | 3.2µM* | ? | -75*
Fc1ccccc1COc1cccc(/C=N/n2cnnc2)c1 | 12 | -7 | -18% | 0% | i | 17
COc1ccc(-n2c(-c3ccc(Cl)cc3)c[n+]3c2CCc2ccccc2-3)cc1 | 4 | -55* | -53% | ? | i | 1
CCN(C(=O)c1nn(-c2ccc(C)cc2)c(=O)c2c1c1ccccc1n2C)c1ccc(F)cc1 | -11 | . | . | -12% | i | .
Cc1cc(C(=O)Nc2ccc(OCc3ccccc3)cc2)c(C)o1 | 9 | -60* | -11% | 17% | i | -4
C[C@H](NC(=O)c1nc[nH]c1C(=O)NC(c1ccccc1)c1ccccc1)C(=O)OC(C)(C)C | 0 | ? | -21% | ? | ? | -56*
COc1ccccc1N1CCN(C(=O)c2cc(-c3ccccc3)nc3c2cnn3C(C)C)CC1 | 3 | -5 | 2% | . | i | 18
CCCN(CCC)CCCNC(=O)c1ccc2c(c1)N(CC)C(=O)c1ccccc1S2=O (centres undefined) | -5 | 44 | -2% | 20% | i | -93*
NC(=O)c1sc2nc(-c3ccco3)ccc2c1N | 6 | -68* | 11% | 8% | i | -5
CCOc1ccc(N(CC(=O)NC2CCCCCC2)S(=O)(=O)c2ccccc2)cc1 | -4 | i | 0% | -3% | i | 4
CC(=O)Nc1ccc([N+](=O)[O-])cn1 | -8 | 24 | 13% | 5% | i | -53*
SMILES | D3 ag | IL-1B inflam inh | a7 integrin act | ATXN2 expr inh | ATXN viability | DRD3 antagonist
COc1ccc(-c2noc(CCC(=O)N3CCN(c4cccc(F)c4)CC3)n2)cc1 | 34* | 0 | 10% | -8% | i | 100
COc1ccc(NC(=S)N2CCN(c3ccccc3)CC2)c(OC)c1 | -16 | ? | 3% | 5% | i | -17
Cc1ccc(NC(=O)Nc2ccc3snnc3c2)cc1C | 1 | . | . | -20% | i | .
Cc1cccc(NCc2ccc([N+](=O)[O-])s2)c1 | 2 | -21 | -49% | -20% | ? | -24
Cc1c(C(=O)Nc2ccc(Cc3ccncc3)cc2)cccc1[N+](=O)[O-] | 5 | -50* | 0% | 0% | i | -2
CCOC(=O)c1nnn(CC(=O)Nc2cc(F)ccc2F)c1C(=O)OCC | -3 | -73* | 2% | 2% | i | 13
CC(C)C[C@@H](CO)N(Cc1ccccc1)S(=O)(=O)N(Cc1ccccc1)[C@H](CO)CC(C)C | 48* | -79* | -38% | ? | ? | 129
Cc1cncc2cccc(S(=O)(=O)N3CCCN(C(=O)CN)C[C@@H]3C)c12 | . | . | . | 10% | . | .
Cc1cccc(NC(=S)N2CCN(Cc3ccc4c(c3)OCO4)CC2)c1C | 7 | 5 | 20% | 2% | i | -1
COC(=O)c1ccccc1NC1=C/C(=N\S(=O)(=O)c2cccs2)c2ccccc2C1=O | -48 | -92* | 3% | 4µM* | 7.1µM* | -93*
CNCC/C=C1/c2ccccc2CSc2ccccc21 | 0 | 0 | -63% | -13% | i | -81*
Cc1nc2n(COCCO)cnn2c(=O)c1Br | 0 | 24 | 31% | -5% | i | 2
CC(C)[C@@H]1CC[C@@H](C)C[C@H]1OC(=O)C[n+]1cc(-c2ccc(Cl)cc2)n2c1CCCCC2 | -15 | . | -35% | ? | ? | 2
Cc1nc(N2CCN(Cc3ccccc3)CC2)nc2c1C(=O)CC(C)C2 (centres undefined) | -1 | 0 | -5% | -7% | i | -60*
O=C(CSc1nc(C2CC2)nc2sc3c(c12)CCCC3)NCc1ccco1 | -4 | 0 | 16% | 3% | i | -112*
CCc1cc2c(-c3ccccc3)cc(=O)oc2cc1OC(C)C(=O)NCC1CCC(C(=O)O)CC1 (centres undefined) | 44* | 21 | 25% | -4% | ? | 114
CCCOc1ccccc1/C=C1\SC(N2CCCCC2)=NC1=O | -24 | -61* | -20% | 84% | i | -4
CCN1C(=O)[C@@H]2Cc3c([nH]c4ccccc34)C(c3cc(OC)c(OC)c(OC)c3)N2C1=S (some centres undefined) | 1 | -18 | -41% | . | i | -13
Cc1ccccn1 | 11 | . | . | . | . | .
